Screening results from PubChem BioAssay.
Dicer inh: blocks human Dicer maturation of pre-miR-21; Q9UPY3; AID 1347074; z-score at 25 µM; cat-ELCCA pre-miR-21 Dicer processing, chemiluminescence; hits give high values; actives 6% (n = 47,000); in the data active = z-score above about 3, passing the limit was not always enough;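 also: plate controls were vehicle for no effect and no enzyme for full effect; higher signal means more uncleaved substrate so more Dicer inhibition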
* = called active by the depositor. This is one part of a sample in which hits are shown more often than they occur.

SMILES | Dicer inh
C=CCNC(=S)N(CCC#N)C1CCCCC1 | -1.2
Cc1nnc(N2C(=O)C(O)=C(C(=O)c3ccco3)C2c2ccc(Cl)cc2)s1 (configuration not stated) | 4.2*
CC12CN3CC(C)(CN(C1)C3c1ccc(O)cc1O)C2=O (configuration not stated) | -2.8
CC(C)COC(=O)Cn1nnc2sc3c(c2c1=O)CCC(C)C3 (configuration not stated) | 3
Cc1cc2c(=O)[nH]nc(N)c2c(Sc2ccc(Cl)cc2)n1 | -1.5
O=C(Nc1ccccc1F)c1ccc([N+](=O)[O-])o1 | -0.41
CCOc1cc(-n2c(C)ccc2C)c(OCC)cc1N1CCOCC1 | -2.1
C/C(=N\NC(=S)NCC1CCCO1)c1cccs1 (configuration not stated) | 0.73
Cc1nnc2n1NC(c1ccc(Cl)cc1)C(C(=O)Nc1ccc(Br)cc1)S2 (configuration not stated) | -0.11
CCCc1cc(N2CCN(CCO)CC2)n2c(nc3ccccc32)c1C#N | 1.4
Cc1ccc(Cn2c(=O)oc3ccccc32)cc1 | -0.05
CC(=O)OCCOCn1cc(F)c(=O)[nH]c1=O | -1
CCCc1c(C)nc(SCc2ccc(Cl)cc2)[nH]c1=O | 2.5
C=CCN1C(=O)C2(/C(=C(/O)c3ccc(OCC)cc3)C(=O)C(=O)N2CC2CCCO2)c2ccccc21 (configuration not stated) | -0.24
O=C(/C=C/OC(=O)c1cc(C(F)(F)F)cc(C(F)(F)F)c1)c1ccc(Cl)cc1 | 0.58
CN(C)c1ccc(C2C(C#N)=C3N=C(N)c4ccccc4N3C3=C2C(=O)CCC3)cc1 (configuration not stated) | 3.4*
CSc1nnc2c(n1)OC(c1ccc(C)o1)N(C(C)=O)c1ccc(Br)cc1-2 (configuration not stated) | -0.9
COC(=O)c1[nH]nc2c1C(=O)N(c1ccc(F)cc1)C2=O | 2.2
C=CCn1c2ccccc2c2nn3cnnc3nc21 | 0.19
CC(C)CCOc1cccc(C2c3c(oc4ccccc4c3=O)C(=O)N2c2ccccn2)c1 (configuration not stated) | 1.2
Cc1oc2ccc(NS(=O)(=O)c3ccc(Cl)cc3)cc2c1C(=O)O | 0.79
Cc1ccc(S(=O)(=O)NCCCCCC(=O)O)cc1 | -0.2
S=C(NCCc1ccccc1)NNC(=S)NC1CC2C=CC1C2 (configuration not stated) | -1
Cn1c(-c2ccc(F)cc2)cnc1NCc1cc(Br)ccc1F | 3.1*
Cc1cc2n(n1)C(c1cc(Br)ccc1O)Nc1ccccc1-2 (configuration not stated) | 4.6*
SMILES | Dicer inh
O=[N+]([O-])c1cc(Br)cnc1Sc1nnc(SCC2CC2)s1 | -0.84
Cc1onc(-c2c(Cl)cccc2Cl)c1C(=O)Oc1c(Cl)cncc1Cl | -1.5
Cn1c2c(c(=O)[nH]c1=O)C(c1ccc(-c3ccccc3)cc1)C1=C(N2)c2ccccc2C1=O (configuration not stated) | 4.6*
COC(=O)CSCc1n[nH]c(=O)c2ccccc12 | -0.76
COc1ccc(N2CCN(C(=O)c3cc4n(n3)C(C(F)(F)F)CC(c3ccco3)N4)CC2)cc1 (configuration not stated) | 0.83
N#C[C@@H]1O[C@H](COC(=O)c2ccccc2)[C@@H](OC(=O)c2ccccc2)[C@H]1OC(=O)c1ccccc1 | -0.64
CCOc1ccsc1C(=O)NNC(=O)C1CC1 | 0.21
O=C(c1ccco1)N(c1cc2sc(=O)oc2c2ccccc12)S(=O)(=O)c1ccccc1 | -3.8
COc1cc2nc(C(C)(C)C)oc(=O)c2cc1OC | 4.1*
COc1ccc(O)c(C2=NN3C(C2)c2ccccc2OC3c2cccnc2)c1 (configuration not stated) | -0.42
NC(=S)N/N=C/c1ccc(-c2ccc(C(F)(F)F)cc2[N+](=O)[O-])o1 | -1.8
C=CCn1c2ccccc2c2nnc(SCC(=O)c3ccccc3)nc21 | 0.57
COc1ccc(C2C3C(=O)NC(=O)C3ON2c2ccccc2)cc1 (configuration not stated) | -0.09
CCOC(=O)c1c(C)n(C)c2cc(CN(C)C)c(O)c(S(=O)(=O)c3ccccc3)c12 | 3.8*
COc1ccc(-c2cc(C(=O)O)c3ccc(C)cc3n2)cc1OC | -0.04
O=C(Oc1c(-c2ccccc2)c(=O)n2c3c(cccc13)CC2)c1cccs1 | 4*
O=c1oc2c(-c3ccccc3F)cc(O)cc2s1 | 9.2
COc1ccc(COC(=O)C2=C(C)NC3=C(C(=O)CC(C)(C)C3)C2c2ccc(OC)c(O)c2)cc1 (configuration not stated) | 1.1
Cc1cc(N2CCCCC2)n2c(nc3ccccc32)c1C#N | -0.79
OC(COC1=NCNc2cc(Cl)ccc21)c1ccc2c(c1)OCCO2 (configuration not stated) | -1.5
N#Cc1c(-c2ccncc2)[nH]c(=S)[nH]c1=O | 3.6*
Cc1ccc([N+](=O)[O-])c(OC(C)CC(=O)O)c1 (configuration not stated) | 0.64
CCCC(=O)Nc1sc2c(c1C(=O)OC)CCC2 | 0.71
CC(=O)Cn1nc2n(c1=O)-c1ccccc1SC2 | -0.18
C=CCn1c(SCC(=O)NN)nnc1-c1ccccc1 | 0.79
SMILES | Dicer inh
O=C(ON=C1CC2CCCC(C1)N2Cc1ccccc1)c1ccc(F)cc1 | 3.1*
Cn1c(=O)c2c(nc(SCc3ccc(F)cc3)n2C)n(C)c1=O | 0.77
CS(=O)(=O)Cc1cc(Cl)cc2c1OCOC2 | 73
Clc1ccc(C2=NN3C(C2)c2ccccc2OC3c2cccnc2)cc1 (configuration not stated) | 6*
O=C(Oc1cc(S(=O)(=O)c2ccc(Cl)cc2)ccc1[N+](=O)[O-])c1cc2ccccc2s1 | -2
CNC(=O)NCc1c(F)cccc1Cl | 2.1
C=CCc1cccc(CNc2nc3ccccc3n2CC)c1O | 6.9*
